Assay results: article PMC5540273 (PLoS ONE, 2017)

Columns and labels:
Conditions in all cases: concentration: 1 μM,replicates: in singlicate; n = 1
CAMK1 = tested on: CAMK1
CAMK2A = tested on: CAMK2A
CAMK2B = tested on: CAMK2B
CAMK2D = tested on: CAMK2D
CAMK2G = tested on: CAMK2G
CAMK4 = tested on: CAMK4
CAMKK1 = tested on: CAMKK1
CAMKK2 = tested on: CAMKK2
CASK = tested on: CASK
CDC2L1 = tested on: T1, CDC2L1
T1 construct: gene CDK11B

CDC2L2 = tested on: CDC2L2
CDC2L5 = tested on: T2, CDC2L5
T2 construct: gene CDK13

CDK11 = tested on: T3, CDK11
T3 construct: gene CDK19

CDK2 = tested on: CDK2
CDK3 = tested on: CDK3
CDK4-cyclinD1 = tested on: CDK4-cyclinD1
CDK4-cyclinD3 = tested on: CDK4-cyclinD3
CDK4 = tested on: CDK4
CDK5 = tested on: CDK5
CDK7 = tested on: CDK7
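Further: KINOMEscan kinase panel screen.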

| SMILES | %Inh (CAMK1) [%] | %Inh (CAMK2A) [%] | %Inh (CAMK2B) [%] | %Inh (CAMK2D) [%] | %Inh (CAMK2G) [%] | %Inh (CAMK4) [%] | %Inh (CAMKK1) [%] | %Inh (CAMKK2) [%] | %Inh (CASK) [%] | %Inh (CDC2L1) [%] | %Inh (CDC2L2) [%] | %Inh (CDC2L5) [%] | %Inh (CDK11) [%] | %Inh (CDK2) [%] | %Inh (CDK3) [%] | %Inh (CDK4-cyclinD1) [%] | %Inh (CDK4-cyclinD3) [%] | %Inh (CDK4) [%] | %Inh (CDK5) [%] | %Inh (CDK7) [%] |
| --- | --- | --- | --- | --- | --- | --- | --- | --- | --- | --- | --- | --- | --- | --- | --- | --- | --- | --- | --- | --- |
| COC(=O)c1cccc(NC(=O)NC2CCN(c3ccnc(Nc4cc(OC)c(OC)c(OC)c4)n3)C2)c1 (stereo not shown) [GSK1379767] | 35 | 0 | 0 | 0 | 26 | 0 | 13 | 19 | 2 | 0 | 36 | 0 | 24 | 0 | 12 | 27 | 0 | 37 | 0 | 16 |
| O=c1[nH]cc(-c2ccc(O)cc2)c2sc(-c3ccncc3)cc12 [GSK1033723] | 6 | 0 | 0 | 4 | 29 | 0 | 15 | 15 | 15 | 0 | 12 | 0 | 0 | 0 | 1 | 0 | 0 | 31 | 0 | 0 |
| CCN1CCN(CCCC(=O)Nc2n[nH]c3nc(-c4ccc(O)cc4)c(Br)cc23)CC1 [SB-731579] | 0 | 0 | 0 | 0 | 0 | 10 | 0 | 0 | 0 | 0 | 4 | 0 | 0 | 1 | 30 | 99.5 | 95.1 | 22 | 0 | 94.7 |
| N#Cc1cccc(C(=O)NC2CCN(c3ccnc(Nc4ccc(F)cc4)n3)C2)c1 (stereo not shown) [GSK1379708] | 9 | 0 | 0 | 0 | 0 | 0 | 0 | 0 | 15 | 0 | 0 | 0 | 4 | 0 | 0 | 0 | 0 | 10 | 0 | 0 |
| Cc1nnc(-c2ccc3occ(-c4ccc(S(C)=O)cc4)c3n2)o1 (stereo not shown) | 3 | 0 | 0 | 0 | 0 | 0 | 6 | 11 | 0 | 0 | 0 | 0 | 0 | 6 | 0 | 0 | 0 | 0 | 0 | 0 |
| c1ccc(Oc2ccc(Nc3ccnc4ccc(-c5ccccn5)cc34)cc2)cc1 [GW407034] | 1 | 0 | 0 | 7 | 16 | 0 | 0 | 9 | 8 | 0 | 0 | 0 | 12 | 0 | 15 | 0 | 12 | 0 | 93.1 | 0 |
| COC(=O)c1cccc(NC(=O)NC2CCN(c3ccnc(NCc4ccc(F)cc4)n3)CC2)c1 [GSK1379860] | 0 | 0 | 0 | 0 | 1 | 0 | 0 | 0 | 0 | 0 | 0 | 0 | 12 | 0 | 9 | 0 | 0 | 0 | 2 | 0 |
| CNC(=O)c1ccccc1Nc1nc(Nc2cccc(CS(C)(=O)=O)c2)ncc1C.O=CO [GSK1520489] | 76 | 1 | 0 | 16 | 34 | 0 | 88 | 91.2 | 59 | 0 | 0 | 0 | 0 | 16 | 36 | 0 | 19 | 30 | 0 | 89 |
| COc1cccc(CNC(=O)NC2CCN(c3ccnc(Nc4cc(OC)c(OC)c(OC)c4)n3)C2)c1 (stereo not shown) [GSK1379765] | 35 | 0 | 0 | 0 | 19 | 0 | 16 | 14 | 0 | 0 | 25 | 0 | 22 | 0 | 8 | 4 | 0 | 14 | 0 | 0 |
| Cc1ccc(CC(=O)N2CCc3cc(-c4cn(C)c5ncnc(N)c45)ccc32)cc1 [GSK2634758] | 7 | 0 | 0 | 16 | 22 | 0 | 5 | 19 | 7 | 0 | 21 | 0 | 72 | 5 | 0 | 0 | 0 | 26 | 10 | 1 |
| C[C@@H]1CNc2c(sc3ccc4nc(-c5ccc(O)cc5)ccc4c23)C(=O)N1 | 16 | 35 | 36 | 32 | 23 | 30 | 40 | 58 | 0 | 0 | 6 | 0 | 37 | 0 | 12 | 30 | 0 | 4 | 25 | 82 |
| O=C1NCCc2[nH]c(-c3ccncc3)cc21 | 13 | 9 | 10 | 0 | 0 | 0 | 0 | 0 | 0 | 0 | 0 | 38 | 22 | 1 | 13 | 21 | 36 | 27 | 29 | 71 |
| C[C@@H](Oc1cc(-n2cnc3cc(-c4ccncc4)ccc32)sc1C(N)=O)c1ccccc1Cl [GSK479719] | 4 | 0 | 0 | 0 | 0 | 0 | 18 | 54 | 29 | 0 | 0 | 0 | 0 | 42 | 29 | 0 | 21 | 0 | 0 | 1 |
| Cl.c1ccc(Oc2ccc(Nc3ccnc4cc(-c5ccc(CN6CCNCC6)o5)ccc34)cc2)nc1 [GW567142] | 29 | 0 | 0 | 3 | 0 | 0 | 0 | 0 | 0 | 0 | 16 | 0 | 10 | 0 | 0 | 0 | 0 | 14 | 0 | 52 |
| Cn1ccc2ncnc(Oc3ccc(NC(=O)Nc4cc(C(C)(C)C)on4)c(Cl)c3)c21 | 17 | 100 | 100 | 4 | 14 | 0 | 6 | 22 | 0 | 0 | 4 | 26 | 100 | 12 | 2 | 0 | 2 | 2 | 0 | 55 |
| Cn1cc(-c2cccc3c(N)c(C(N)=O)nnc23)cn1 | 33 | 7 | 2 | 15 | 0 | 0 | 5 | 6 | 4 | 1 | 7 | 10 | 19 | 17 | 30 | 8 | 7 | 0 | 3 | 26 |
| CCn1c(-c2nonc2N)nc2cncc(Br)c21 [SB-738004] | 14 | 27 | 29 | 27 | 14 | 0 | 25 | 17 | 29 | 0 | 13 | 18 | 14 | 1 | 3 | 43 | 0 | 36 | 0 | 48 |
| Cc1ccn2nc(-c3ccc(F)cc3)c(-c3ccncc3)c2c1.Cl [GW457859] | 16 | 0 | 0 | 0 | 15 | 0 | 0 | 9 | 6 | 0 | 24 | 0 | 1 | 0 | 2 | 18 | 0 | 50 | 0 | 47 |
| CCOC(=O)N1CCC(n2cnc(-c3ccc(F)cc3)c2-c2ccnc(N)n2)CC1 [SB-219952] | 0 | 0 | 0 | 0 | 8 | 12 | 0 | 0 | 0 | 11 | 23 | 30 | 29 | 0 | 0 | 24 | 6 | 32 | 0 | 30 |
| CC(C)c1nc(-c2cccc(NS(=O)(=O)c3ccccc3)c2)c(-c2ccnc(Nc3ccc4c(c3)CN(C)CC4)n2)s1 [GSK1649598] | 57 | 0 | 0 | 22 | 28 | 0 | 29 | 23 | 14 | 15 | 24 | 92.7 | 0 | 99.3 | 99.6 | 65 | 44 | 93.7 | 87 | 78 |
